Reference: PubChem BioAssay (NCATS)
“And” between values parts separate entries of the source, which are not always exact repeats. Identical values can stand only once. Results filed as inconclusive are left out. The source made the active and inactive calls. Unless noted, calls come from the whole dose curve; as a rule, active = well fitted curve in the direction sought with a large enough effect; inconclusive = small, poorly fitted or top-dose-only effect, or another doubt; inactive = no such curve, though single readings can be large; an effect the other way counts as inactive or inconclusive.

Legend:
[1] = target: Cellular tumor antigen p53 (Homo sapiens) (UniProt P04637); experiment: Primary qHTS for small molecule compounds that upregulate eGFP-tagged delta133p53alpha (in N-terminal) cells. (AID 2060322); details: NCI-H358 eGFP-delta133p53alpha fluorescence, 24 h; activation: active compounds read high; note: nearly all actives have a fitted effect of over 75% in size; note: potency is the fitted concentration of half-maximal effect;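 for activation: cells pre-induced with doxycycline then dosed without doxycycline; 0% = DMSO vehicle and 100% = reference activator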
How it was run: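 NCI-H358 cells pre-induced 24 h with 10 ng/ml doxycycline for eGFP-delta133p53alpha, plated dox-free and exposed 24 h at 37C to titrated compounds. Fixed, Hoechst-stained; gated GFP peak intensity by laser scanning cytometry, normalized to DMSO (0%) and 57.5 uM 5-azacytidine (100%).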

[2] = target: Aldehyde dehydrogenase, mitochondrial (Homo sapiens) (UniProt P05091); experiment: qHTS for Inhibitors of the Aldehyde Dehydrogenase Family (ALDH2) Confirmatory screens (AID 2061303; active = well fitted inhibition curve with a large enough effect; title and protocol of this record describe different tests; note: nearly all actives have a fitted effect of over 45% in size; note: potency is the fitted concentration of half-maximal effect); details: ALDH inhibition qHTS; series mostly up to 45.4 µM
[3] = qHTS for Inhibitors of the Aldehyde Dehydrogenase Family (ALDH1A2, ALDH1A3, ALDH2, ALDH3A1) (AID 2061307); details: ALDH inhibition qHTS; series mostly up to 50.3 µM; note: nearly all actives have a fitted effect of over 50% in size; for Potency: test system not described further here; potency is the fitted concentration of half-maximal effect
[4] = target: Aldehyde dehydrogenase, mitochondrial (Homo sapiens) (UniProt P05091); experiment: qHTS for Inhibitors of the Aldehyde Dehydrogenase Family (ALDH2) Primary screen (AID 2061308); details: ALDH2 enzyme inhibition qHTS, 1536-well; series mostly up to 56 µM; note: nearly all actives have a fitted effect of over 55% in size; note: potency is the fitted concentration of half-maximal effect
[5] = target: Retinaldehyde dehydrogenase 3 (Homo sapiens) (UniProt P47895); experiment: qHTS for Inhibitors of the Aldehyde Dehydrogenase Family (ALDH1A3) Validation screen (AID 2061312); details: ALDH1A3 enzyme inhibition qHTS validation, fluorescence; series mostly up to 84.7 µM; note: % is set by controls: 0 for no effect and ±100 for the full control effect; nearly all actives have a fitted effect of over 45% in size
[6] = target: Retinal dehydrogenase 2 (Homo sapiens) (UniProt O94788); experiment: qHTS for Inhibitors of the Aldehyde Dehydrogenase Family (ALDH1A2) Confirmation screens (AID 2061314); details: ALDH1A2 enzyme inhibition qHTS confirmation; series mostly up to 45.9 µM; note: nearly all actives have a fitted effect of over 65% in size
[7] = target: Retinaldehyde dehydrogenase 3 (Homo sapiens) (UniProt P47895); experiment: qHTS for Inhibitors of the Aldehyde Dehydrogenase Family (ALDH1A3) Primary screen (AID 2061315); details: ALDH inhibition qHTS; series mostly up to 56 µM; note: potency is the fitted concentration of half-maximal effect
[8] = BET inhibitor-based combinations targeting novel dependencies in MECOM-rearranged (r) AML: SET-2 cell line (AID 2202231); details: SET-2 AML cells viability, CellTiter-Glo luminescence, 48 h; viability: active compounds read low, concentration not given here; note: nearly all actives have a fitted effect of over 35% in size; note: potency is the fitted concentration of half-maximal effect;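 for viability: plate controls were DMSO treated cells for no effect and wells without cells for full effect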
How it was run: (§1)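 Readout: CellTiter-Glo luminescence. Exposure: 48 h, 11 concentrations, 500 cells/well. Metric: AUC and within-line Z-AUC after DMSO/empty-well normalization.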

[9] = BET inhibitor-based combinations targeting novel dependencies in MECOM-rearranged (r) AML: OCI-AML3 cell line (AID 2202232); details: CellTiter-Glo luminescence, 48 h; Potency: OCI-AML3 viability; series mostly up to 46 µM; note: nearly all actives have a fitted effect of over 35% in size; note: potency is the fitted concentration of half-maximal effect
How it was run: as §1

[10] = BET inhibitor-based combinations targeting novel dependencies in MECOM-rearranged (r) AML: MV-4-11 cell line (AID 2202233); details: MV-4-11 AML viability, CellTiter-Glo luminescence, 48 h; series mostly up to 46 µM; note: nearly all actives have a fitted effect of over 45% in size; note: potency is the fitted concentration of half-maximal effect
How it was run: (§2)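 Seeding density was 500 cells/well, and drug exposure lasted 48 hr under standard culture conditions. Read-out used CellTiter-Glo reagent with a 15 min room-temperature incubation before luminescence measurement; AUC and Z-AUC summarize the normalized responses.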

[11] = BET inhibitor-based combinations targeting novel dependencies in MECOM-rearranged (r) AML: UCSD-AML1 cell line (AID 2202235); details: UCSD-AML1 AML cells viability, CellTiter-Glo, 48 h; series mostly up to 46 µM; note: nearly all actives have a fitted effect of over 40% in size; note: potency is the fitted concentration of half-maximal effect
How it was run: as §2

[12] = BET inhibitor-based combinations targeting novel dependencies in MECOM-rearranged (r) AML: AML-191 cell line (AID 2202236; note: nearly all actives have a fitted effect of over 35% in size; note: potency is the fitted concentration of half-maximal effect); details: AML-191 viability, CellTiter-Glo luminescence, 48 h; series mostly up to 46 µM
How it was run: as §1

[13] = BET inhibitor-based combinations targeting novel dependencies in MECOM-rearranged (r) AML: AML-194 cell line (AID 2202237; note: nearly all actives have a fitted effect of over 40% in size; note: potency is the fitted concentration of half-maximal effect); details: AML-194 (MECOM-r AML) viability, CellTiter-Glo, 48 h; series mostly up to 46 µM
How it was run: as §1

[14] = target: Retinaldehyde dehydrogenase 3 (Homo sapiens) (UniProt P47895); experiment: qHTS for Inhibitors of the Aldehyde Dehydrogenase Family (ALDH1A3) Confirmatory screens (AID 2061311); details: ALDH inhibition qHTS; series mostly up to 46 µM; note: nearly all actives have a fitted effect of over 60% in size; note: potency is the fitted concentration of half-maximal effect
[15] = target: Aldehyde dehydrogenase 1A1 (Homo sapiens) (UniProt P00352); experiment: qHTS for Inhibitors of the Aldehyde Dehydrogenase Family (ALDH1A1) Confirmatory screens (AID 2061316); details: ALDH inhibition qHTS; series mostly up to 47.3 µM; note: nearly all actives have a fitted effect of over 65% in size; note: potency is the fitted concentration of half-maximal effect
[16] = BET inhibitor-based combinations targeting novel dependencies in MECOM-rearranged (r) AML: HNT-34 cell line (AID 2202234); details: HNT-34 AML viability, CellTiter-Glo luminescence, 48 h; series mostly up to 46 µM;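 note: plate controls were vehicle wells for no effect and cell-free wells for full effect; nearly all actives have a fitted effect of over 35% in size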
How it was run: as §2

Chain of Cellular tumor antigen p53 (Homo sapiens) (P04637 whole entry, looked up): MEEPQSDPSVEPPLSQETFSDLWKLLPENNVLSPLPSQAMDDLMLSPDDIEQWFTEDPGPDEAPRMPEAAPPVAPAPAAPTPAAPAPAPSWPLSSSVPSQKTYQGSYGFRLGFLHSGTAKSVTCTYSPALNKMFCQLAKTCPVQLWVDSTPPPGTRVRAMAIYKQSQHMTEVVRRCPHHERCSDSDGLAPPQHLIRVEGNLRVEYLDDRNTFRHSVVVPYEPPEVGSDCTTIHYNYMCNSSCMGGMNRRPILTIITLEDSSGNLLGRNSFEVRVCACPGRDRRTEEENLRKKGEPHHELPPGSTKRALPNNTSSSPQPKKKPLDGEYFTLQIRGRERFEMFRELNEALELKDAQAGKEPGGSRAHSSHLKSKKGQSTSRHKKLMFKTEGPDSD

CCOc1ccc(Nc2nc(-c3c(C)nc4ccccn34)cs2)cc1
active: Potency [2] 15.8 µM | Potency [3] 7.94 µM | Potency [8] 0.132 µM | Potency [9] 0.0833 µM | Potency [10] 0.105 µM | Potency [11] 0.0934 µM | Potency [12] 0.0833 µM | Potency [13] 0.332 µM
inactive: activation [1] -3.9% and 0% | Potency [4] | Potency [5] | Potency [6] | Potency [7]

CC(C)c1c(-c2cnn(C(C)(C)C)c2)nc2c(C#N)c[nH]n2c1=O
inactive: activation [1] 11.2% | Potency [2] | Potency [3] | Potency [4] | Potency [14] | Potency [7] | Potency [15]

CC1(C)SCCN(S(=O)(=O)c2ccc(Oc3ccncc3)cc2)[C@H]1C(=O)NO
inactive: activation [1] 20.3% | Potency [2] | Potency [3] | Potency [4] | Potency [6]

C/C(=N\N=C(N)N)c1cc(NC(=O)CCCCCCCCC(=O)Nc2cc(/C(C)=N/N=C(N)N)cc(/C(C)=N/N=C(N)N)c2)cc(/C(C)=N/N=C(N)N)c1
inactive: Potency [2] | Potency [3] | Potency [4] | Potency [14] | Potency [7] | Potency [15]
active: Potency [1] 26.9 µM

CCC[C@H](N[C@@H](C)C(=O)N1[C@H](C(=O)O)C[C@@H]2CCCC[C@@H]21)C(=O)O
inactive: activation [1] -7.64% | Potency [2] | Potency [3] | Potency [4] | Potency [6] | Potency [7] | Potency [15]

CC(=O)N(O)CCCCCN1C(=O)CCC1=O
inactive: activation [1] -6.25% | Potency [2] | Potency [3] | Potency [4] | Potency [14] | Potency [7] | Potency [15]

CC1=NN(c2ccccc2)C(=O)C1
active: Potency [2] 12.6 µM | Potency [3] 6.31 µM | Potency [4] 0.794 µM | Potency [14] 8.91 µM | Potency [15] 1.42 µM
inactive: activation [1] -3.42% and 10.7% and -17% | viability [8] 112% | Potency [9] | Potency [10] | Potency [16] | Potency [11] | Potency [12] | Potency [13]

COc1cc2nc(N3CCCC3)nc(NCCCCCN3CCCC3)c2cc1OC
inactive: Potency [2] | Potency [3] | Potency [4] | Potency [5] | Potency [6] | Potency [7]
active: Potency [1] 30.6 µM

CN(C)c1cccc(-c2c3c(=O)n(-c4ccccc4Cl)[nH]c3cc(=O)n2C)c1
inactive: activation [1] 5.36% and -13.4% | Potency [2] | Potency [3] | Potency [4] | Potency [6] | viability [8] 110% | Potency [9] | Potency [10] | Potency [11] | Potency [12] | Potency [13]

Oc1ccc(CC2NCCc3cc(O)c(O)cc32)cc1 (stereo not given)
inactive: activation [1] -12.9% | Potency [2] | Potency [3] | Potency [4] | Potency [14] | Potency [6] | Potency [15]

OC[C@@]1(O)CO[C@@H](OC[C@H]2O[C@@H](Oc3ccccc3)[C@H](O)[C@@H](O)[C@@H]2O)[C@@H]1O
inactive: activation [1] -3.82% | Potency [2] | Potency [3] | Potency [4] | Potency [6] | Potency [15]

C/C=C1\[C@H](O[C@@H]2O[C@H](CO)[C@@H](O)[C@H](O)[C@H]2O)OC=C(C(=O)OC)[C@H]1CC(=O)OC[C@H]1O[C@@H](OCCc2ccc(O)cc2)[C@H](O)[C@@H](O)[C@@H]1O
inactive: activation [1] -1.53% | Potency [2] | Potency [3] | Potency [4] | Potency [6]

COC(=O)N1CC2(CC2)C[C@H](C(=O)NO)[C@H]1C(=O)N1CCN(c2ccccc2)CC1
inactive: activation [1] 12.6% | Potency [2] | Potency [3] | Potency [4] | Potency [14] | Potency [6] | Potency [15] | viability [8] 112% | Potency [9] | Potency [10] | Potency [12] | Potency [13]

C=C1CC[C@H]2[C@@](C)(CCC(OC3OC(CO)C(O)C(O)C3O)[C@@]2(C)CO)C1C(=O)CC1=CCOC1=O (stereo not given in full)
inactive: activation [1] -1.53% | Potency [2] | Potency [3] | Potency [4] | Potency [6]

CCOc1ccc2ccccc2c1C(=O)N[C@@H]1C(=O)N2[C@@H]1SC(C)(C)[C@@H]2C(=O)O
inactive: activation [1] 5.08% and -4.77% | Potency [2] | Potency [3] | Potency [4] | Potency [5] | Potency [6] | Potency [15]

NC(=O)c1cccc(-c2cc(OC(=O)NC3CCCCC3)ccc2O)c1
inactive: activation [1] 7% | Potency [2] | Potency [4] | Potency [14] | Potency [7]
active: Potency [3] 10.1 µM

NCCCCN(Cc1nc2ccccc2[nH]1)[C@H]1CCCc2cccnc21
inactive: activation [1] 1.43% | Potency [2] | Potency [3] | Potency [4] | Potency [5] | Potency [6] | Potency [7] | Potency [15]

CNC(=O)Nc1ccc(OC)c(NC(=O)NC(=O)c2cc(F)c(F)cc2Cl)c1
active: Potency [7] 28.2 µM
inactive: activation [1] -5.67% | Potency [2] | Potency [3] | Potency [4] | Potency [14] | Potency [15]
